High-throughput results (PubChem)
Vaccinia Venus – inhibitors of vaccinia virus (Venus reporter) | Vaccinia virus Venus reporter expression, fluorescence | Potency, µM (series often up to 36.5 µM), for inactives: at the top dose activity change, negative = inhibition, most hits filed as inhibitors | 330,000 compounds, 0.46% hits; calls by dose curve; tested in A549 cells; also: potency is read from the fitted curve at half-maximal effect; nearly all actives have a fitted effect of over 30% in size
Sm TGR block – S. mansoni TGR enzyme inhibition | Q962Y6 | purified TGR, DTNB reduction, TNB absorbance 405 nm | Potency, µM (top dose mostly 114 µM), inactives show top-dose activity change, negative = inhibition, hits mostly inhibitors | 360,000 compounds, 3% hits | AID 485364; also: potency is read from the fitted curve at half-maximal effect; nearly all actives have a fitted effect of over 60% in size
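First, TGR (20 nM dispensed) and NADPH were mixed with compound. Second, a 15 min room-temperature incubation followed. Third, further NADPH and then DTNB were added to start the reaction. Finally, TNB absorbance was monitored kinetically.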
HCMV inh – human cytomegalovirus inhibition; HFF cells, HCMV-luciferase reporter, 72 h; active compounds read low; activity change, negative = inhibition, % at 57.5 µM; 410,000 compounds, 4.5% hits; AID 1259415; in the data active = activity change below about -60%; inconclusive = no clear call, values can overlap the other calls; inactive = above about -39%
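After 16 h attachment at 37C, HFF cells received test compound and HCMV-luciferase (1 PFU/cell); reporter luminescence read 72 h later, data normalized against buffer-only and known inhibitor Salinomycin.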
HCV inh – blocks hepatitis C virus; Potency, µM (titrated, usually from 41.8 µM), for inactives: at the top dose activity change, negative = inhibition, usual class: inhibitors; 340,000 compounds, 3.4% hits; AID 651820; Huh7.5.1 HCVcc-Cre infection, luciferase reporter, 44 h; also: potency is read from the fitted curve at half-maximal effect
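1,000 cells/well; 4 h culture; + compound; + HCVcc-Cre (~0.5 moi); 44 h; luciferase substrate, RT 15 min; read 15 sec.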
Vaccinia mCherry – vaccinia inhibition (mCherry reporter) | Vaccinia virus mCherry reporter infection, fluorescence | Potency, µM (series often up to 36.5 µM), without a hit: at the highest dose activity change, negative = inhibition, usual class: inhibitors | 310,000 compounds, 0.63% hits | AID 720579; calls by dose curve; tested in A549 cells; also: potency is read from the fitted curve at half-maximal effect; nearly all actives have a fitted effect of over 35% in size
FMDV inh – antivirals against foot and mouth disease virus. FMDV antiviral cell-based qHTS. Potency, µM (titrated, usually from 57.9 µM), for the others: top-dose activity change, negative = inhibition, hits mostly inhibitors. 410,000 compounds, 1.2% hits. AID 1159524; calls by dose curve; tested in HEK293T cells; also: read-out not given here; potency is read from the fitted curve at half-maximal effect; nearly all actives have a fitted effect of over 45% in size
Starred values were filed as active, the others as inactive; [ ] = remark or other dose. The list is not random: actives were taken first. Their share in the collection is about 9.3%. Unless noted, calls follow the shape of the dose curve; as a rule, active = well fitted curve in the direction sought with a large enough effect; inconclusive = small, poorly fitted or top-dose-only effect, or another doubt; inactive = no such curve, though single readings can be large; an effect the other way counts as inactive or inconclusive. % is scaled to controls: 0 for no effect and ±100 for the full control effect.

Screening Cc1cc(C)cc(-n2ncc3c2CCCC3NC(=O)CCN2Cc3ccccc3C2=O)c1 (stereo not given) returned Vaccinia Venus -27.9%, Sm TGR block -1.0%, HCMV inh -39.9, HCV inh inconclusive, Vaccinia mCherry -28.6% and FMDV inh -22.8%.
O=C1N(Cc2cccnc2)C[C@@H]2C[C@@H](c3cccc(Oc4ccccc4)c3)N3CCC[C@@]123 was read as Sm TGR block -32.5%, HCMV inh -66.7*, HCV inh -28.7% and FMDV inh inconclusive.
O=C(O)c1ccc(CN2CCOCC2)o1 was read as Vaccinia Venus -7.6%, Sm TGR block 2.7%, HCMV inh -33.5, HCV inh 18.5%, Vaccinia mCherry inactive and FMDV inh -5.0%.
For COc1cc([N+](=O)[O-])cc(/C=N/NC(=O)c2ccc(NC(=O)c3ccc(C)cc3)cc2)c1O the results were Vaccinia Venus 3.9%, HCMV inh -101.6*, HCV inh 2.51µM*, Vaccinia mCherry 0.5% and FMDV inh inconclusive.
`O=C(CC[C@H]1O[C@@H](n2ccc(=O)[nH]c2=O)[C@H](O)[C@@H]1O)NCc1ccco1` gave Vaccinia Venus 9.7%, HCMV inh 43.6, Vaccinia mCherry 6.0% and FMDV inh -23.2%.
Screening CNC(=O)c1c(Cl)cnn1-c1ccccc1 returned Vaccinia Venus -4.4%, Sm TGR block 14.9%, HCMV inh 11.5, HCV inh 11.1%, Vaccinia mCherry inactive and FMDV inh 21.5%.
Screening COc1ccc2[nH]c3c(c2c1)CCN1C(=O)C(CC(=O)NCc2ccco2)C[C@H](C(=O)N2CCCCC2)[C@@]31C (stereo not given in full) returned Vaccinia Venus -8.1%, HCMV inh 3.2, HCV inh -16.6%, Vaccinia mCherry inactive and FMDV inh -20.4%.
Screening CC(COc1ccc(/C=C/c2ccccc2)cc1)[N+](C)(C)C (stereo not given) returned Vaccinia Venus -18.0%, Sm TGR block -20.2%, HCMV inh -96.5*, HCV inh -21.6%, Vaccinia mCherry -24.0% and FMDV inh -6.3%.
Screening CCC(C)C(=O)Nc1ccc(S(=O)(=O)N2CCCC2)cc1 (stereo not given) returned Sm TGR block 9.3%, HCMV inh 0.7, HCV inh 5.8% and FMDV inh -7.1%.
For COc1cccc(C2c3[nH]c4ccccc4c3CCN2C(=O)c2ccccc2F)c1OC (stereo not given) the results were Sm TGR block 4.3%, HCMV inh 10.2, HCV inh -12.4% and FMDV inh -11.6%.
Screening O=C(c1ccc2c(c1)N(Cc1cccc(F)c1)C(=O)c1ccccc1S2)N1CCC2(CC1)OCCO2 returned Vaccinia Venus -0.7%, Sm TGR block 1.3%, HCMV inh 22.5, Vaccinia mCherry -2.5% and FMDV inh -1.8%.
For Cc1nnc(N2CCN(c3cccc(C(F)(F)F)c3)CC2)c2c1nnn2Cc1ccccc1 the results were Vaccinia Venus inconclusive, Sm TGR block 13.0%, HCMV inh 4.5, Vaccinia mCherry -21.8% and FMDV inh inconclusive.
Screening CCc1ccccc1NC(=O)CSC1=C(C#N)C(c2ccc(O)c(OC)c2)C2=C(CCCC2=O)N1 (stereo not given) returned Vaccinia Venus -11.9%, Sm TGR block 39.8µM*, HCMV inh -11.7, HCV inh -16.2%, Vaccinia mCherry -24.6% and FMDV inh inconclusive.
Screening COc1ccc(-c2nc3n(n2)C(=O)CC(c2ccco2)S3)cc1 (stereo not given) returned Sm TGR block 17.8µM*, HCV inh 14.4% and FMDV inh 4.3%.
`CC(=O)c1cccc(Nc2nc(-c3cccc([N+](=O)[O-])c3)cs2)c1` gave Vaccinia Venus -22.2%, Sm TGR block 12.2%, HCMV inh 26.5, HCV inh 2.24µM*, Vaccinia mCherry inconclusive and FMDV inh -15.6%.
O=C(NN=C1CCCC1)c1cc(-c2ccccc2)n[nH]1 was read as Vaccinia Venus -14.9%, Sm TGR block 0.7%, HCMV inh 3.4, HCV inh 2.4%, Vaccinia mCherry -12.5% and FMDV inh 14.8%.
CCN(CC)S(=O)(=O)c1ccc(NC(=O)c2ccc(OCC3CCCO3)cc2)cc1 (stereo not given) was read as Sm TGR block -9.5%, HCMV inh -89.9*, HCV inh 6.31µM* and FMDV inh 28.2µM*.
Screening Cc1ccccc1CNC(=O)CCCn1ncn2c(cc3occc32)c1=O returned Vaccinia Venus -3.2%, Sm TGR block -5.1%, HCMV inh -15.4, HCV inh 2.0%, Vaccinia mCherry -11.7% and FMDV inh 26.8%.
`Cc1ccccc1C(=O)/C(C#N)=N/Nc1c(C)n(C)n(-c2ccccc2)c1=O` gave Vaccinia Venus inconclusive, Sm TGR block -10.1%, HCMV inh -87.7*, HCV inh inconclusive, Vaccinia mCherry inconclusive and FMDV inh -31.7%.
CCOC(=O)CSc1nc(-c2ccc(F)cc2)cc(C(F)(F)F)c1C#N was read as Vaccinia Venus -1.5%, Sm TGR block 1.9%, HCMV inh 17.4, Vaccinia mCherry -7.5% and FMDV inh 31.6µM*.
`CC1=NN(c2ccc(C)cc2)C(=O)/C1=C\C=C\c1ccccc1` gave Vaccinia Venus -0.4%, Sm TGR block -7.6%, HCMV inh -81.1*, HCV inh 8.0%, Vaccinia mCherry -22.1% and FMDV inh 28.2µM*.
CCc1nc2ccc(C(=O)N3CCN(C(=O)c4ccco4)CC3)cn2c1N(C)Cc1nccn1C was read as Vaccinia Venus -7.2%, HCMV inh 11.8, Vaccinia mCherry 37.9% and FMDV inh -9.7%.
For CC(=O)COc1nc2c(c(-c3ccco3)c1C#N)CCc1ccccc1-2 the results were Vaccinia Venus -7.3%[7.34 µM], Sm TGR block 44.7µM*, HCV inh 11.2µM*, Vaccinia mCherry inactive[7.34 µM] and FMDV inh -26.6%.
For COc1ccc(C(=O)NNC(=S)NC(=O)C(C)(C)C)cc1 the results were Vaccinia Venus inconclusive, Sm TGR block 6.2%, HCMV inh -31.0, HCV inh inconclusive, Vaccinia mCherry 3.98µM* and FMDV inh -3.8%.
Screening O=C1OC(c2ccc(Cl)cc2)=N/C1=C\C=C\c1ccco1 returned Sm TGR block 28.2µM*, HCMV inh 38.9, HCV inh 15.8% and FMDV inh -4.0%.
COc1ccc2nc(Cl)c(C3CC(c4ccco4)=NN3C(=O)CCCC(=O)O)cc2c1 (stereo not given) was read as Vaccinia Venus -0.9%, Sm TGR block 8.91µM*, HCMV inh -36.2, HCV inh 13.7%, Vaccinia mCherry -0.6% and FMDV inh 3.1%.
For COc1cc(S(=O)(=O)Nc2ccccc2C)ccc1NC(=O)c1ccncc1 the results were Vaccinia Venus -2.2%, Sm TGR block -10.2%, HCMV inh -71.6*, HCV inh -23.1%, Vaccinia mCherry -10.6% and FMDV inh 52.0%.
